A selection: hits, their analogues and other compounds. The true share with any hit is near 10%.
JMJD2A Tudor inh: inhibitors of human JMJD2A Tudor domain; O75164; AlphaScreen JMJD2A-Tudor / H3K4me3 peptide binding; Potency, µM (top dose mostly 114 µM), most hits filed as inhibitors; 390,000 tested, 4.4% active; AID 504339; note: nearly all actives have a fitted effect of over 50% in size
CtBP-E1A blk: blocks the CtBP interaction with E1A; AID 651724; AlphaScreen GST-E1A/His-CtBP binding, 1536-well; stronger effect = lower value; activity change, % (concentration not given with the values); 340,000 tested, 0.49% active; in the data active = activity change below about -65%; inconclusive = mostly about -30% to -63%
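Homogeneous bead-based format: GST-tagged E1A captured on glutathione donor beads, His-tagged CtBP on nickel acceptor beads; compounds precede bead addition by 2 h at 37 °C.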
G9a block: blocks human histone lysine methyltransferase G9a; Q96KQ7; G9a H3K9 monomethylation, AlphaScreen, 2 h; Potency, µM (series often up to 102 µM), usual class: inhibitors; 350,000 tested, 8.8% active; AID 504332; note: nearly all actives have a fitted effect of over 75% in size
Target sequence (Q96KQ7 913-1193 limits assumed): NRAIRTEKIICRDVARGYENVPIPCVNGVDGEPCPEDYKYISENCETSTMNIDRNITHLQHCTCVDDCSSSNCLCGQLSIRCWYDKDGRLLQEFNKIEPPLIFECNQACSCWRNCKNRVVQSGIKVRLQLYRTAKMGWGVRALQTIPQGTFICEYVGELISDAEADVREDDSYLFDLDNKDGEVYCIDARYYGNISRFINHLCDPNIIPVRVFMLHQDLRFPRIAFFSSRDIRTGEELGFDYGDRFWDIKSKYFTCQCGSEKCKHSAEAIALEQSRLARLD
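Compounds were preincubated with 20 nM G9a for 15 min, after which biotinylated H3K9 peptide (500 nM) and SAM (20 uM) started a 2 h room-temperature reaction. Monomethylated product was quantified by antibody-based AlphaScreen chemiluminescence.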
BAZ2B block: inhibitors of human BAZ2B bromodomain; Potency, µM (titrated, usually from 114 µM), most hits filed as inhibitors; Q9UIF8; AID 504333; AlphaScreen BAZ2B-H3K14Ac peptide displacement; 360,000 tested, 4.4% active; note: nearly all actives have a fitted effect of over 60% in size
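Multi-concentration screen (max 110 uM) measuring displacement of acetylated histone H3 peptide from BAZ2B by AlphaScreen, using 50 nM protein, 50 nM peptide and 10 ug/mL streptavidin donor plus Ni-chelate acceptor beads.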
Six1-Eya2 blk: inhibitors of human Six1/Eya2 interaction | AlphaScreen GST-Six1/His-Eya2 binding, biochemical; stronger effect = lower value | activity change, % (no concentration beside the values) | 360,000 tested, 0.56% active; in the data active = activity change below about -65%; inconclusive = mostly about -30% to -63%
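AlphaScreen with GST-Six1 and His-Eya2 (5X mix: 250 nM and 500 nM), glutathione donor and nickel acceptor beads; buffer 50 mM Tris pH 8.0, 300 mM NaCl, 1 mM TCEP; 1 h at 37 C in the dark.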
HP1b chromo inh: HP1-beta chromodomain-methylated histone interaction inhibition; AlphaScreen HP1-beta / biotin-H3K9me3 peptide binding; Potency, µM (highest dose often 114 µM), most hits filed as inhibitors; 390,000 tested, 0.56% active; AID 540317; note: nearly all actives have a fitted effect of over 70% in size
Target sequence (P83916 whole entry, looked up): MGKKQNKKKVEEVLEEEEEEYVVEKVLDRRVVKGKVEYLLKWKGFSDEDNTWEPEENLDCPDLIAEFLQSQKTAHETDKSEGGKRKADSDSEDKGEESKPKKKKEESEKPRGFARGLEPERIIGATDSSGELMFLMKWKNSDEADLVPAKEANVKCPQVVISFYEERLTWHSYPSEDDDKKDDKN
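Compound inhibition of the preformed complex between 50 nM HP1-beta and 50 nM biotinylated H3K9me3 peptide was read by AlphaScreen. Buffer was PBS pH 7.4 with 0.01% Tween-20. Incubations ran 30 min at room temperature, with 10 ug/mL donor/acceptor beads.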
Each line names hits and unclear results; the compound was inactive in the other large screens; ! = not active in a repeat. Unless noted, calls come from the whole dose curve; as a rule, active = well fitted inhibition curve with a large enough effect; inconclusive = small, poorly fitted or top-dose-only effect; inactive = no such curve, though single readings can be large or run the other way.

COC(=O)c1sc(S(=O)(=O)NC(C)C(=O)O)c(C(=O)OC)c1C (centres undefined)	G9a block inconclusive
Cc1ccc(N2C(=O)N(CC(=O)C(C)(C)C)c3ccccc3S2(=O)=O)cc1C	none (no result: CtBP-E1A blk, Six1-Eya2 blk)
COc1ccccc1OC1=NS(=O)(=O)c2ccccc21	G9a block 45µM, BAZ2B block inconclusive
N#C/C(=C\c1ccc(Br)cc1)c1nc(-c2cc3cc(Br)ccc3oc2=O)cs1	none (no result: CtBP-E1A blk, Six1-Eya2 blk)
CN(C)c1ccc(/C=C(\NC(=O)c2ccccc2)C(=O)NCCCN2CCOCC2)cc1	none (no result: G9a block)
Cc1ccc(-c2nn(-c3ccccc3)cc2/C=C/C(=O)O)o1	G9a block 28µM, BAZ2B block inconclusive (no result: CtBP-E1A blk)
O=C(CCCN=C1NS(=O)(=O)c2ccccc21)OCc1ccccc1	G9a block 45µM
CCCCOc1ccc(N=Nc2ccc(N)nc2N)cn1	JMJD2A Tudor inh 35µM, HP1b chromo inh inconclusive (no result: CtBP-E1A blk)
CCN1CCN(c2ccc(S(=O)(=O)N3CCOCC3)cc2NC(=O)C(C)Oc2ccc(Cl)cc2)CC1 (centres undefined)	G9a block 11.2µM
Cc1ccc(NC(=O)C2CCN(C(=O)c3cnn(-c4ccccc4)c3-n3cccc3)CC2)cc1	none (no result: CtBP-E1A blk, Six1-Eya2 blk)
CCN(CC)c1ccc(/C=C(/C#N)C(=O)NC(C)C)o1	JMJD2A Tudor inh inconclusive, G9a block inconclusive
CCCNC(=O)C1(C)CCCN(Cc2cc(-c3ccccc3)nn2C)C1 (centres undefined)	none (no result: JMJD2A Tudor inh, G9a block, BAZ2B block, HP1b chromo inh)
CCc1ccc(C(=O)NNc2ccc(C)c(Cl)c2)cc1	G9a block 7.9µM
C/C=C/c1ccc(OCC(=O)OCC)c(OC)c1	none
CCN(C(=O)c1cn(C)c(=O)c2ccccc12)c1ccccc1F	none
CCOC(=O)Cc1nnc(NC(=O)c2ncn[nH]2)s1	JMJD2A Tudor inh 2µM, CtBP-E1A blk -71.2, G9a block inconclusive, BAZ2B block 8.91µM, Six1-Eya2 blk inconclusive
COc1ccc(/C=C(\NC(=O)c2ccco2)C(=O)NCCc2nc3ccccc3[nH]2)cc1	none (no result: CtBP-E1A blk, G9a block)
COc1cc(S(=O)(=O)NCc2ccncc2)c(OC)cc1C	none
CC(NS(=O)(=O)c1cc(C(F)(F)F)ccc1Cl)C(=O)N(C)C1CCN(C)CC1 (centres undefined)	none (no result: G9a block, BAZ2B block)
CCn1c(CCl)nc2cc(S(=O)(=O)N3CCOCC3)ccc21	JMJD2A Tudor inh inconclusive (no result: G9a block, BAZ2B block)
Cc1sc(N)nc1-c1cccs1	G9a block inconclusive
O=C(CCl)c1cc2c3c(c1)CC(=O)N3CCC2	G9a block 50µM, BAZ2B block inconclusive
CC(C)N(CC#CCC(O)(c1ccccc1)c1ccccc1)CCO	G9a block 13µM, BAZ2B block 79µM (no result: CtBP-E1A blk)
CC(=O)Nc1ccc(S(=O)(=O)Nc2nc3ccc([N+](=O)[O-])cc3s2)cc1	G9a block 45µM (no result: CtBP-E1A blk)
CCOc1ccc(-n2nc(CO)c(C(=O)NCc3ccccn3)n2)cc1	none (no result: CtBP-E1A blk, Six1-Eya2 blk)
O=C1/C(=C/c2cccs2)SC(=S)N1N1CCOCC1	JMJD2A Tudor inh inconclusive, G9a block inconclusive, BAZ2B block inconclusive, HP1b chromo inh 35µM
O=C(Nc1ccc(Cl)cc1Cl)c1cccc(N2C(=O)C=CC2=O)c1	JMJD2A Tudor inh 3.16µM, G9a block inconclusive, HP1b chromo inh inconclusive
Cn1c(=S)c2[nH]c(SCC3CCCO3)nc2n(C)c1=O (centres undefined)	JMJD2A Tudor inh 4.5µM, HP1b chromo inh inconclusive (no result: G9a block, BAZ2B block)
O=C(Nc1ccc(Cl)cc1C(=O)O)c1ccc2c(c1)C(=O)N(Cc1ccco1)C2=O	JMJD2A Tudor inh 56µM, G9a block 11µM, BAZ2B block 50µM
CCn1cc(C(=O)NCc2ccccc2)c(=O)c2cc(S(=O)(=O)N3CCOCC3)ccc21	none (no result: CtBP-E1A blk, BAZ2B block, Six1-Eya2 blk)
O=C(CSc1nc2ccccc2[nH]1)Nc1ccc(F)c(F)c1	none
Cn1c(SCC(=O)NC(c2ccccc2)c2ccccc2)nnc1-c1cccs1	JMJD2A Tudor inh 50µM
CC1CCC2(C1)N=C(Nc1nc3ccccc3o1)NC1=C2C(=O)CCC1 (centres undefined)	JMJD2A Tudor inh 56µM (no result: CtBP-E1A blk, G9a block, BAZ2B block, Six1-Eya2 blk, HP1b chromo inh)

High-throughput results (PubChem BioAssay)
